In PubChem BioAssay AID1903 (Southern Research Specialized Biocontainment Screening …, 2009):
Several values for one entry are separate records, joined by “and”; a condition that tells them apart may be missing. Equal entries are not always repeated. About 1,200 (0.39%) of roughly 310,000 compounds were called active. How the calls were made is not given here. Not all results are given here. Entries with a potency or affinity are not part of this list.

target: Large T antigen (Simian virus 40) (UniProt P03070); test: SV40 large T antigen inhibitors, biochemical (AID 1903); settings: SV40 large T antigen ATPase/helicase inhibition assay; at 20 µM; hits give high values
Sequence (P03070 whole entry, looked up): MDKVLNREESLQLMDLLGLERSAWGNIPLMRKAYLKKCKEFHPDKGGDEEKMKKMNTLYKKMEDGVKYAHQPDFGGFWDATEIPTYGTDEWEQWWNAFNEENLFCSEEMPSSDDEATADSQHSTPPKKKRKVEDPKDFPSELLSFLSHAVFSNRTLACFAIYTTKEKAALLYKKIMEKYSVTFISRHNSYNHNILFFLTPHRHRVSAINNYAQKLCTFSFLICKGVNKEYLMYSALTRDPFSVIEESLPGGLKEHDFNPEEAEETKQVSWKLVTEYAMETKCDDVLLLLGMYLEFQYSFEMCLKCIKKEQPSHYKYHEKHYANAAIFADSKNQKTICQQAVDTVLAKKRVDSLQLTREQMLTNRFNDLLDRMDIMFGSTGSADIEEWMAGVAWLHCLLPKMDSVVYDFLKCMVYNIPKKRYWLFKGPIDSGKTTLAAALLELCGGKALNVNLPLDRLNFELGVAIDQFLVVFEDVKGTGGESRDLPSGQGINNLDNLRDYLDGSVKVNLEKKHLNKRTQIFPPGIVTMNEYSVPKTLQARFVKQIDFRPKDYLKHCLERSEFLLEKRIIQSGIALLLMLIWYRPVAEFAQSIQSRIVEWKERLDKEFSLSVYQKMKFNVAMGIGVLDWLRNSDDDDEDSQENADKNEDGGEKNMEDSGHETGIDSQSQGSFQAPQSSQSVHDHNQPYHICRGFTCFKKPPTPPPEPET

inhibition, inactive:
Cc1ccccc1NC(=S)NCc1ccccc1 7.25%, CCOC(=O)c1cccc(Nc2nc(-c3cccnc3)nc3ccccc23)c1 6.16%, COc1ccc(CNC(=O)CSc2nnc(C)c(=O)[nH]2)cc1 8.06%, O=C1CC(Nc2ccc(N3CCOCC3)cc2)C(=O)N1c1ccccc1 (stereo not drawn) 21.4%, O=C1CC(Nc2ccccc2)C(=O)N1c1ccc(N2CCOCC2)cc1 (stereo not drawn) 6.8%, S=c1[nH]nc(C2CCCCC2)n1/N=C/c1ccc(Br)cc1 0.57%, CCOc1cc(CNCCO)cc(Br)c1OCc1cccs1 10.3%, CCN(CC)S(=O)(=O)c1ccc(NC(=O)c2cnccn2)cc1 19.6%, CCN(C(=O)CN1CCN(c2ccccc2)CC1)c1c(N)n(Cc2ccccc2)c(=O)[nH]c1=O 14.1%, CCN(C(=O)CN1CCN(c2ccc(OC)cc2)CC1)c1c(N)n(Cc2ccccc2)c(=O)[nH]c1=O 21.5%, Cc1ccc(C(=O)N/C(=C\c2ccc3c(c2)OCO3)C(=O)Nc2ccc(C(=O)O)cc2)cc1 1.87%, COCCN(C(=O)COC(=O)c1cc2c(s1)CCCC2)c1c(N)n(Cc2ccccc2)c(=O)[nH]c1=O 4.52%, CCC1CCc2sc(C(=O)OCC(=O)N(CCOC)c3c(N)n(Cc4ccccc4)c(=O)[nH]c3=O)cc2C1 (stereo not drawn) 16.3%, CCN1/C(=C2/SC(=S)N(NC(C)=O)C2=O)Sc2ccccc21 0.32%, Cc1ccc(-n2cc(CNCC3CC(=O)N(C4CC4)C3)c(-c3cccc(C)c3)n2)cc1 (stereo not drawn) 4.43%, O/N=C/c1ccc2ccccc2c1 70.8%, CCOc1ccc(N=Cc2ccc3ccccc3c2)cc1 21.9%, COc1ccc(S(=O)(=O)N(C)c2ccc(OC(=O)C(C)Oc3ccc(F)cc3)cc2)cc1 (stereo not drawn) 13%, N/C(=N\N=C\c1ccc2c(c1)OCO2)c1nonc1N 7.74%, Cc1cc(=O)oc2c(CN3CCCC3)c(O)ccc12 4.61%, Cc1cc(=O)oc2c(CN(CC(C)C)CC(C)C)c(O)ccc12 15.8%, COc1ccc(CCN2C(=NC(=O)CC(C)C)SC3CS(=O)(=O)CC32)cc1 (stereo not drawn) 0.43%, COc1cccc(/C=N/NC(=O)c2cccs2)c1 -1.95%, COc1ccc(/C=N/NC(=S)Nc2cccc(C(=O)O)c2)cc1OC 19.3%, COc1cc(/C=N/NC(=S)Nc2cccc(C(=O)O)c2)cc(OC)c1OC 5.01%, COc1cc(/C=N/NC(=O)c2cccc([N+](=O)[O-])c2)cc(OC)c1O 20.1%, COc1cc(/C=N/NC(=O)c2cccs2)ccc1OCc1ccccc1 -0.01%, CCCOc1ccc(/C=N/NC(=O)c2nnn(-c3nonc3N)c2-c2cccs2)cc1OC 10.3%, O=C(CNC(=O)c1cccc(F)c1)N/N=C/c1cccc([N+](=O)[O-])c1 16.8%, COc1ccc(/C=N/NC(=O)c2nnn(-c3nonc3N)c2-c2cccs2)cc1OC 7.55%, COc1cc(OC)c(C(=O)NCC2CCCO2)cc1OC (stereo not drawn) -5.36%, CS(=O)(=O)N1CCCC(C(=O)Nc2ccccc2F)C1 (stereo not drawn) 1.68%, O=C(O)c1cccc(NC(=O)c2ccccc2NC(=O)c2ccccc2F)c1 9%, Cc1ccc(NC(=O)CN(C)CC(=O)Nc2ccccc2C#N)cc1 8.84%, CC(Oc1ccc(Br)cc1)C(=O)O/N=C(\N)c1ccncc1 (stereo not drawn) 2.31%, COc1cccc(C(=O)C2CCCN(Cc3cn(C)nc3-c3ccccc3)C2)c1 (stereo not drawn) -3.2%, COc1cc2[nH]c(-c3cccc(F)c3)cc(=O)c2cc1OC 16.1%, CN(CC(=O)Nc1ccc(S(N)(=O)=O)cc1)Cc1ccccc1F 4.84%, COc1ccc(/C=N/NC(=O)c2cccc([N+](=O)[O-])c2)cc1OC 22.1%, COc1cc(/C=N\NC(=O)C2COc3ccccc3O2)cc(OC)c1O (stereo not drawn) 37.5%, COc1ccc(/C=N/NC(=O)c2cccc([N+](=O)[O-])c2)cc1O 29.7%, COc1ccc(/C=N/NC(=O)c2cnccn2)cc1O 26.2%, COc1cc(/C=N/NC(=O)c2cnccn2)cc(OC)c1OC -1.61%, COc1ccc(/C=N/NC(=O)C2COc3ccccc3O2)cc1OC (stereo not drawn) -1.14%, COc1cc(/C=N/NC(=O)c2ccccc2O)ccc1OCC(=O)Nc1ccccc1 13.3%, O=C(CC1SC(=O)NC1=O)Oc1ccc(/C=N/NC(=O)c2ccccc2O)cc1 (stereo not drawn) 48.3%, N#CCc1c(C#N)c(N)nc(N2CCOCC2)c1C#N 5.53%, CN(Cc1ccccc1)S(=O)(=O)c1ccc(NC(=O)c2ccccc2C(=O)O)cc1 4.64%, Cc1ccc(Cn2cnc3sc4c(c3c2=O)CCC4)c(C)c1 9.2%, O=C(N/N=C\C=C\c1ccc2c(c1)OCO2)C1COc2cc3ccccc3cc2O1 (stereo not drawn) 7.25%, COc1ccc(C(=O)Nc2cc(C)on2)cc1OC 4.7%, O=C(O)c1sccc1Oc1ccc(NS(=O)(=O)c2ccccc2)cc1 9.58%, O=C(OCc1nc2ccccc2[n+]([O-])c1C(=O)c1ccccc1)c1cccs1 8.13%, COc1cc(/C=N/N(c2ccccc2)c2ccccc2)ccc1O 18.7%, COc1cc(/C=N/NC(=O)c2cc(C3CC3)[nH]n2)cc(OC)c1OC 8.67%, CCOc1ccc(/C=N/N(C)c2ccccc2)cc1OC 3.32%, CCOc1cc(/C=N/NC(=O)c2c(-c3ccccc3)noc2C)ccc1O 34.1%, COc1cc(/C=N/NC(=O)c2cc[n+]([O-])cc2)ccc1O 27.9%, COc1cc(/C=N/NC(=O)c2c(-c3ccccc3)noc2C)cc(OC)c1OC 0.27%, COc1cc(C(=O)N/N=C/c2ccc(OC(=O)c3ccccc3)c(OC)c2)ccc1O 23.2%, COc1ccc(/C=N/NC(=O)c2cc(C3CC3)[nH]n2)cc1OC 11.7%, Cc1c(NS(=O)(=O)c2ccc(Br)s2)c(=O)n(-c2ccccc2)n1C 3.2%, O=C(NCCc1ccco1)c1cc(COc2cccc(C(F)(F)F)c2)on1 29.7%, CCc1ccc(CN2CCC(n3nccc3NC(=O)Cc3ccccc3)CC2)o1 13.5%, Cc1ccc(N(CC(=O)N/N=C/c2cccc(Br)c2)S(C)(=O)=O)cc1 9.07%, COc1cc(/C=N/NC(=O)c2cccc(C(=O)N/N=C/c3ccc(O)c(OC)c3)n2)ccc1O -2.1%, COc1cc(/C=N/NC(=O)c2cc3ccccc3[nH]2)ccc1O 27.5%, CCOc1cc(/C=N\NC(=O)c2c(C)nc3ccccn23)ccc1O 35%, Cc1cc(C)n2nc(C(=O)N/N=C/c3ccc(Cl)cc3)nc2n1 6.6%, CC(C)(C)c1cc(C(=O)N/N=C/c2ccc(F)cc2)n(-c2ccccc2)n1 -0.35%, Cc1ccc(/C=N/NC(=O)c2nc3nc(C)cc(C)n3n2)cc1 22.5%, COc1ccc(OC)c(/C=N\NC(=O)c2c(C)nc3cc(C)ccn23)c1 11.2%, CC(C)(C)c1cc(C(=O)N/N=C/c2ccccc2O)n(-c2ccccc2)n1 19.8%, COc1ccc(S(=O)(=O)N2CCCC(C(=O)NCCC(C)C)C2)cc1 (stereo not drawn) 5.62%, Cc1cccc(NC(=O)c2cc(-c3cc(C)c(C)cc3O)n[nH]2)c1 4.66%, CCOC(=O)Cc1c(C)nc(SC)[nH]c1=O 1.67%, Cc1nn(C)c(Oc2ccccc2)c1CCNC(=O)CCl -0.24%, COc1cccc(OC)c1C(=O)Nc1ccc(S(=O)(=O)Nc2cc(C)nc(C)n2)cc1 20.7%, COc1ccc(N(CC(=O)NCc2ccncc2)S(=O)(=O)c2ccccc2[N+](=O)[O-])c(OC)c1 2.38%, COc1ccc(/C=N/NC(=O)c2ccc3nc[nH]c3c2)cc1OC 3.44%, COc1cc(/C=N/NC(=O)c2ccc3nc[nH]c3c2)cc(OC)c1OC 8.71%, COCCSc1nc2c(c(=O)[nH]c(=O)n2C)n1CCCc1ccccc1 3.03%, Cc1noc(C)c1COC(=O)c1cccnc1SCC(=O)Nc1ccc2c(c1)OCO2 2.06%, Cc1ccccc1Cn1cnc2c(NS(C)(=O)=O)c(C)c(C)cc21 0.14%, Cc1c(Cl)cccc1N=C(N)N=C(N)N 13.8%, NC(N)=N/N=C/c1c(Cl)cccc1Cl 21.2% and 9.2%, COc1cc(/C=N/N=C(/C(=O)c2ccccc2)c2ccccc2)cc(OC)c1O 15.6%, COc1ccc(OC)c(N=C2C(=O)Nc3ccccc32)c1 4.71%, COc1cc(/C=N/N=C2/NC(=O)C(c3ccccc3)S2)ccc1O (stereo not drawn) 30.9%, O=C1Nc2ccccc2/C1=N/N=C/c1cccc(O)c1 13.2%, COc1ccc(O)c(/C=N/N=C2/C(=O)Nc3ccccc32)c1 12.5%, Cc1ccsc1/C=N/N=C1\C(=O)Nc2ccccc21 -4.81%, COC(=O)c1ccc(S(=O)(=O)N2C3CCC2CC(NC(=O)C2CC2)C3)cc1 (stereo not drawn) -2.31%
